Experimental data: PubChem BioAssay (NCATS)
A number with no mark means an inactive call. Calls follow the shape of the dose curve; as a rule, active = well fitted curve in the direction sought with a large enough effect; inconclusive = small, poorly fitted or top-dose-only effect, or another doubt; inactive = no such curve, though single readings can be large or run the other way.

Experiment: Dual reporter qHTS for agonist of Pregnane X Receptor (hPXR) against the NCATS DSHEA and TCM libraries: Fluorescence readout (AID 1920058); also: 0% is about no effect
Conditions: PXR dual reporter cells; series mostly up to 40 µM; activation: at the top concentration
Description: Assay Development and Screening Technology Laboratory (ADST)
National Center for Advancing Translational Sciences (NCATS), Rockville, MD
National Institute of Health (NIH), Bethesda, Maryland
Dietary Supplements and Natural Products have minor oversight of their safety and efficacy. We assembled a collection of Dietary Supplements and Natural Products (DSNP) as well as Traditional Chinese Medicinal (TCM) Plant extracts, which were screened against an in vitro panel of assays, including a liver cytochrome p450 enzyme panel, CAR/PXR signaling pathways, and P-gp transporter assays, to assess their activity. This pipeline facilitated the interrogation of Natural Product-Drug Interaction (NaPDI) through prominent metabolizing pathways. In addition, we compared the activity profiles of the DSNP/TCM substances with those of an approved drug collection. Many of the approved drugs have well-annotated mechanisms of action (MOA) while the MOAs for most of the DSNP and TCM samples remain unknown. Based on the premise that compounds with similar activity profiles tend to share similar targets or MOA, we clustered the library activity profiles to identify overlap with the NCATS Pharmaceutical Collection to predict the MOAs of the DSNP/TCM substances. Overall, we highlight four significant bioactivity profiles (measured by p-values) as examples of this prediction. To assess broad cytotoxicity, we employed screening against a HepG2 cell line. In addition, transporter-mediated drug interactions are utilized in the characterization of DDIs using a P-glycoprotein (P-gp) assays. To profile potential P-gp activity, a differential cell viability was measured against two cell lines: a parental KB-3-1 human cervical adenocarcinoma cell line and the drug-resistant subline KB-8-5-11 that overexpresses P-gp.
To this end, we profiled both collections for potential CAR and/or PXR activity, employing a previously published 1536-well qHTS assay.
[1] Lee TD, et al. A High-Throughput Screen of a Library of Therapeutics Identifies Cytotoxic Substrates of P-glycoprotein. Mol Pharmacol. Nov 2019;96(5):629-640. doi:10.1124/mol.119.115964
For PXR luciferase reporter gene assays, we used hPXR-LucHepG2cells provided by Dr. Taosheng Chen (Department of Chemical Biology and Therapeutics, St. Jude Children's Research Hospital). Cells were cultured in EMEM supplemented with 10% fetal bovine serum, 100U/mL penicillin and 100ug/mL streptomycin, and 500ug/mL of geneticin.
PROTOCOL TABLE (as described by Inglese J, Shamu CE and Guy RK. 2007)
SEQUENCE No. (e.g., 1, 2, 3, etc.); PARAMETER (e.g., Cells, Incubation, Reagent, etc.); VALUE; DESCRIPTION.
1; Cells; 5 uL; hPXR-LucHepG2; white solid-bottom Greiner plate.
2; Incubation; 5h; 37C, 95% humidity, 5% CO2
3; Compounds and control; 23 nL; Kalypsis pintool (Wako USA).
4; Reagent; 1uL; rifampicin (RIF) in the antagonist mode.
6; Reagent; 1 uL; CellTiter-Fluor detection reagent.
7; Incubation; 1 hr; 37C, 5% CO2.
8; Read; Fluorescence; ViewLux plate reader.
9; Reagent; 4 uL; ONE-Glo Luciferase detection reagent.
10; Incubation; 30 min; room temperature.
11; Read; Luminescence; ViewLux plate reader.
NOTES (numbers refer to Sequence numbers above)
1. Briefly, 5uL of hPXR-LucHepG2 cells in phenol red-free DMEM containing 5% charcoal-stripped FBS, 1 mM sodium pyruvate (Invitrogen), 2 mM L-glutamine (Invitrogen), and 100 U/mL penicillin and 100ug/mL streptomycin were dispensed using a BioRAPTR FRD at 4 x 10^5cells/mL (2000cells/well) in tissue culture-treated 1536-well white assay plates (GreinerBio-One).
2. Plates were incubated for 5h at 37C, 95% humidity, and 5% CO2 to allow for cell attachment.
3. Compounds (final concentration for most substances ranged from 15.6 nM to 45.9 µM), positive control rifampicin (RIF; final concentration range of 2.8 nM to 92 µM for the agonist mode), and cytotoxicity control tetraoctyl ammonium bromide (final concentration of 92 µM) were transferred (23 nL) via pintool (Wako Automation).
4-5. […]

SMILES | activation
O=C(/C=C/c1ccc(O)c(O)c1)O[C@@H]1CC(C(=O)O)=C[C@@H](O)[C@H]1O | -10.3%
CCCCCCCCCCCCCCCCCCCCCCCCCCCCCCO | 1.05% [at 5 µM]
CCCCCC(=O)CC | -24.5% [at 121 µM]
CC(=O)OC1CC2CCC1(C)C2(C)C (stereo not given) | 6.32%
CC(=O)O[C@@H]1CC[C@@]2(C)[C@@H](CC[C@]3(C)[C@@H]2C(=O)C=C2[C@@H]4[C@@H](C)[C@H](C)CC[C@]4(C)CC[C@]23C)[C@@]1(C)C(=O)O | -28.5%
Oc1cc(O)c2c(c1)O[C@@H](c1cc(O)c(O)c(O)c1)[C@H](O)C2 | -43.3%
C=C1C[C@@]23CC[C@H]4[C@@](C)(CCC[C@@]4(C)C(=O)O[C@@H]4O[C@H](CO)[C@@H](O)[C@H](O)[C@H]4O[C@@H]4O[C@H](CO)[C@@H](O)[C@H](O)[C@H]4O)[C@@H]2CC[C@]1(O[C@@H]1O[C@H](CO)[C@@H](O)[C@H](O)[C@H]1O[C@@H]1O[C@H](CO)[C@@H](O)[C@H](O)[C@H]1O)C3 | 8.62%
COc1ccccc1/C=C/C=O | -5.66% [at 68.2 µM]
CCCCCCCCCCCCCC(=O)O | 10.8%
O=C(O[C@@H]1Cc2c(O)cc(O)cc2O[C@@H]1c1ccc(O)c(O)c1)c1cc(O)c(O)c(O)c1 | -6.28%
CC(C)=CCC[C@](C)(O[C@@H]1O[C@H](CO)[C@@H](O)[C@H](O)[C@H]1O)[C@H]1CC[C@]2(C)[C@@H]1[C@H](O)C[C@@H]1[C@@]3(C)CC[C@H](O)C(C)(C)[C@@H]3[C@@H](O[C@@H]3O[C@H](CO)[C@@H](O)[C@H](O)[C@H]3O)C[C@]12C | -25.4%
CC(=O)O[C@H]1[C@H](O[C@H]2CC[C@]34C[C@]35CC[C@]3(C)[C@@H]([C@@]6(C)CC[C@@H](C(C)(C)O)O6)[C@@H](O)C[C@@]3(C)[C@@H]5C[C@H](O[C@@H]3O[C@H](CO)[C@@H](O)[C@H](O)[C@H]3O)[C@H]4C2(C)C)OC[C@@H](O)[C@@H]1O | 11.5%
CC(=O)OC/C=C/c1ccccc1 | 2.76% [at 68.2 µM]
C=CCc1ccc(OC)c(OC)c1 | 26.3%
CC(C)(O)[C@@H]1CC[C@](C)([C@@H]2[C@H](O)C[C@]3(C)C4C[C@@H](O[C@H]5O[C@@H](CO)[C@H](O)[C@@H](O)[C@@H]5O)C5C(C)(C)[C@H](O[C@H]6OC[C@H](O)[C@@H](O)[C@@H]6O)CC[C@]56CC46CC[C@@]23C)O1 (stereo not given in full) | 8.79%
CC(C)(O)[C@@H]1CC[C@](C)([C@H]2[C@@H](O)C[C@@]3(C)[C@@H]4C[C@H](O)[C@H]5C(C)(C)[C@@H](O[C@@H]6OC[C@@H](O)[C@H](O)[C@H]6O[C@@H]6O[C@H](CO)[C@@H](O)[C@H](O)[C@H]6O)CC[C@@]56C[C@@]46CC[C@]23C)O1 | -0.496%
O=C(O)CC(O)(C(=O)O)C(O)C(=O)O (stereo not given) | -3.63%
C[C@@H]1OC(O[C@H]2[C@H](O)[C@@H](O)[C@H](OC[C@H]3O[C@@H](OC(=O)[C@]45CCC(C)(C)C[C@@H]4C4=CCC6[C@@]7(C)CC[C@H](OC8OC[C@H](O)[C@H](O)[C@H]8OC8O[C@@H](C)[C@H](O)[C@@H](O)[C@H]8O)[C@@](C)(CO)C7CC[C@@]6(C)[C@]4(C)CC5)[C@H](O)[C@@H](O)[C@@H]3O)O[C@@H]2CO)[C@H](O)[C@H](O)[C@H]1O (stereo not given in full) | 17.2%
CC(C)=CCC[C@](C)(O[C@@H]1O[C@H](CO)[C@@H](O)[C@H](O)[C@H]1O)[C@H]1CC[C@]2(C)[C@@H]1[C@H](O)C[C@@H]1[C@@]3(C)CC[C@H](O)C(C)(C)[C@@H]3[C@@H](O[C@@H]3O[C@H](CO)[C@@H](O)[C@H](O)[C@H]3O[C@@H]3O[C@@H](C)[C@H](O)[C@@H](O)[C@H]3O)C[C@]12C | 13.4%
CCCCC/C=C/C/C=C/CCCCCCCC(=O)O | -1.06%

SMILES | activation
COc1ccc(-c2coc3cc(O[C@@H]4O[C@H](CO)[C@@H](O)[C@H](O)[C@H]4O)ccc3c2=O)cc1 | 0.749%
C[C@@H]1O[C@@H](OC[C@H]2OC(Oc3c(-c4ccc(O)c(O)c4)oc4cc(O)cc(O)c4c3=O)[C@H](O)[C@@H](O)[C@@H]2O)[C@H](O)[C@H](O)[C@H]1O (stereo not given in full) | -48.7%
CCCCCC(=O)O | -21.5% [at 68.2 µM]
CN(CC(=O)O)C(=N)N | -3.22% [at 121 µM]
O=C(/C=C/c1ccc(O)c(O)c1)OC1[C@H](O)CC(O)(C(=O)O)C[C@@H]1O (stereo not given in full) | -10.6%
O=C(/C=C/c1ccc(O)c2c1[C@H](C(=O)O)[C@@H](c1ccc(O)c(O)c1)O2)O[C@H](Cc1ccc(O)c(O)c1)C(=O)O | -1.21%
O=c1cc(-c2ccc(O)cc2)oc2cc(O[C@@H]3O[C@H](CO)[C@@H](O)[C@H](O)[C@H]3O[C@@H]3OC[C@](O)(CO)[C@H]3O)cc(O)c12 | -16.2%
CC(C)c1ccc(C=O)cc1 | 2.58% [at 68.2 µM]
Cc1ncc(COP(=O)(O)O)c(C)c1O | -7.52%
CCCCCCCCC[C@@H](O)CC(=O)CCc1ccc(O)c(OC)c1 | -29.9%
CC(C)=CCCC(C)=CCCC(C)=CCCC=C(C)CCC=C(C)CCC=C(C)C | 0.0189%
C=C(C)C(CC=C(C)C)CC12CC(CC=C(C)C)C(C)(C)C(CC=C(C)C)(C(=O)/C(=C(\O)c3ccc(O)c(O)c3)C1=O)C2=O (stereo not given) | -43.8%
CCCCCCCCCCCC(=O)O | 1.95%
O[C@@H]1[C@@H](O)[C@H](OC/C=C/c2ccccc2)O[C@H](CO[C@@H]2OC[C@H](O)[C@H](O)[C@H]2O)[C@H]1O | -7.53%
CCCCCCCC/C=C/CCCCCCCCCC(=O)O | 12.3%
C=CC(C)(CCC=C(C)C)OC(C)=O (stereo not given) | -5.46% [at 68.2 µM]
COc1ccc(/C=C/c2cc(OC)cc(=O)o2)cc1 | -11%
CC1=CCC(=C(C)C)CC1 | -5.84% [at 68.2 µM]
CCCCCCCC/C=C/CCCCCCCC(=O)O | 17%
CC(C)=CCC[C@](C)(OC1OC(COC2OCC(O)C(O)C2O)C(O)C(O)C1O)[C@H]1CC[C@]2(C)[C@@H]1[C@H](O)C[C@@H]1[C@@]3(C)CC[C@H](OC4OC(CO)C(O)C(O)C4OC4OC(CO)C(O)C(O)C4O)C(C)(C)[C@@H]3CC[C@]12C (stereo not given in full) | 9.21%
